# Data published in PubChem BioAssay AID602342 (Broad Institute, 2012).
# About 1,000 (0.29%) of roughly 340,000 compounds were called active. The full list was thinned out, with actives kept by preference. Values without a mark were called inactive.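 The calls were made as follows: active = mean replicate activation score at least 90 and every replicate individually at or above 90; inconclusive = only one of the two criteria met; inactive = neither criterion met.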
# Test: miR-122 Renilla sensor signal increase in Huh7, primary screen, miR-122 inhibitor project, cell-based, single point, plate reader (AID 602342);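 also: higher luciferase means less miR-122 activity so hits act as miR-122 inhibitors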
# Details: Huh7 miR-122 Renilla luciferase sensor, 48 h, hits give high values, neutral wells = 0, positive control = 100
smiles,measurement,setting,value
COc1ccc(C(=O)N2C[C@@H]3[C@H](c4ccccc42)[C@H](CO)N3Cc2ccc3c(c2)OCO3)cc1,activation (reporter increase),at 16.7 µM unless noted,247% (active)
COc1ccccc1NC(=O)N1C[C@H]2[C@@H](c3ccccc31)[C@H](CO)N2Cc1ccc2c(c1)OCO2,activation (reporter increase),at 16.7 µM unless noted,28.6%
COc1cccc(CN2[C@H](CO)[C@@H]3c4ccccc4N(C(=O)c4ccncc4)C[C@@H]32)c1,activation (reporter increase),at 16.7 µM unless noted,46.9%
O=C(c1ccncc1)N1C[C@H]2[C@@H](c3ccccc31)[C@H](CO)N2C(=O)c1ccccn1,activation (reporter increase),at 16.7 µM unless noted,-28.6%
C/C=C/c1ccc([C@H]2[C@@H](CO)N(S(C)(=O)=O)[C@@H]2CN(C)C(=O)CC)cc1,activation (reporter increase),at 16.7 µM unless noted,6.25%
CN1C(=O)c2cc(NS(=O)(=O)c3ccc(Cl)cc3)ccc2OC[C@@H]2O[C@H](CC(=O)O)CC[C@@H]21,activation (reporter increase),at 16.7 µM unless noted,5.56%
O=C(Nc1ccc2c(c1)[C@H]1C[C@@H](CC(=O)N3CCc4ccccc4C3)O[C@H](CO)[C@H]1O2)Nc1ccccc1F,activation (reporter increase),at 16.7 µM unless noted,-7.95%
CO[C@@H]1CN(C)C(=O)c2ccc(NS(=O)(=O)c3ccc(Cl)cc3)cc2OC[C@@H](C)N(C)C[C@H]1C,activation (reporter increase),at 16.7 µM unless noted,-8.17%
COC(=O)c1ccc(C(=O)Nc2cc(Cl)ccc2Cl)cc1NC(=O)c1ccccc1C,activation (reporter increase),at 16.7 µM unless noted,-1.04% [at 12.5 µM]
Cc1ccc(C(=O)Nc2ccccc2C(=O)NC2CCCCC2)cc1S(=O)(=O)N1CCOCC1,activation (reporter increase),at 16.7 µM unless noted,-2.85% [at 12.5 µM]
C=CCNC(=O)c1ccccc1NC(=O)c1ccc(Cl)c(S(=O)(=O)Nc2cccc(C)c2C)c1,activation (reporter increase),at 16.7 µM unless noted,155% [at 12.5 µM] (active)
CCC(=O)N(C)C[C@@H]1Oc2ncc(C#C[C@H](C)O)cc2C(=O)N([C@@H](C)CO)C[C@@H]1C,activation (reporter increase),at 16.7 µM unless noted,1.39%
Cc1ccccc1S(=O)(=O)N1C[C@H](O)COC[C@H]2O[C@H](CC(=O)N3CCCCC3)CC[C@@H]21,activation (reporter increase),at 16.7 µM unless noted,8.99%
Cc1cccc(NS(=O)(=O)c2ccc(-c3cnc(C4CC4)o3)cc2)c1,activation (reporter increase),at 16.7 µM unless noted,186% [at 12.5 µM] (active)
COc1ccc(CNS(=O)(=O)c2ccc(-c3cnc(C4CC4)o3)cc2)cc1,activation (reporter increase),at 16.7 µM unless noted,-3.38% [at 12.5 µM]
Cc1cccc(CNS(=O)(=O)c2ccc(-c3cnc(C4CC4)o3)cc2)c1,activation (reporter increase),at 16.7 µM unless noted,3.02% [at 12.5 µM]
C[C@@H]1CN([C@H](C)CO)C(=O)c2cccc(NS(=O)(=O)c3ccc(F)cc3)c2O[C@H]1CN(C)Cc1ccc(Oc2ccccc2)cc1,activation (reporter increase),at 16.7 µM unless noted,3.49%
O=C(NC1CCCC1)[C@H]1[C@H](CO)[C@H]2Cn3c(ccc(-c4ccccc4)c3=O)[C@H]2N1CCc1ccccc1,activation (reporter increase),at 16.7 µM unless noted,-0.306%
C[C@H](CO)N1C[C@H](C)[C@H](CN(C)C(=O)Nc2ccccc2C(F)(F)F)OCc2cn(nn2)CCCC1=O,activation (reporter increase),at 16.7 µM unless noted,-4.03%
N=c1n(Cc2ccc(Cl)cc2)c2ccccc2n1CC(O)c1ccco1 (stereo not drawn),activation (reporter increase),at 16.7 µM unless noted,262% [at 12.5 µM] (active)
Cn1c(=N)n(CC(O)c2cccs2)c2ccccc21 (stereo not drawn),activation (reporter increase),at 16.7 µM unless noted,-2.61% [at 12.5 µM]
C[C@H](CO)N1C[C@H](C)[C@@H](CN(C)C(=O)Nc2ccc3c(c2)OCO3)OCCCC[C@H](C)Oc2ccc(NC(=O)Nc3ccc(F)cc3)cc2C1=O,activation (reporter increase),at 16.7 µM unless noted,-4.3%
Cc1noc(C)c1S(=O)(=O)N(C)C[C@@H]1OCCCC[C@H](C)Oc2ccc(NC(=O)Nc3ccc4c(c3)OCO4)cc2C(=O)N([C@H](C)CO)C[C@H]1C,activation (reporter increase),at 16.7 µM unless noted,-8.18%
O=C(Nc1ccccc1)[C@@H]1[C@@H](CO)[C@@H]2Cn3c(cccc3=O)[C@@H]2N1C(=O)C1CC1,activation (reporter increase),at 16.7 µM unless noted,-0.104%
C[C@@H]1CN([C@H](C)CO)C(=O)c2cc(NC(=O)c3ccccc3)ccc2O[C@@H](C)CCCCO[C@H]1CN(C)C(=O)c1ccncc1,activation (reporter increase),at 16.7 µM unless noted,-8.54%
COc1ccc(S(=O)(=O)N(C)C[C@@H]2Oc3ccc(NC(=O)CCC(F)(F)F)cc3C(=O)N([C@@H](C)CO)C[C@H]2C)cc1,activation (reporter increase),at 16.7 µM unless noted,-0.455%
Cc1ccc(S(=O)(=O)N(C)C[C@H]2Oc3ccc(NC(=O)CCC(F)(F)F)cc3C(=O)N([C@@H](C)CO)C[C@H]2C)cc1,activation (reporter increase),at 16.7 µM unless noted,99.9% (active)
Cc1ccc(S(=O)(=O)Nc2ccc3c(c2)CC(=O)N([C@@H](C)CO)C[C@H](C)[C@H](CN(C)Cc2ccc(C(=O)Nc4ccccc4N)cc2)O3)cc1,activation (reporter increase),at 16.7 µM unless noted,252% (active)
C[C@H]1CN([C@@H](C)CO)C(=O)Cc2cc(NS(=O)(=O)c3ccccc3)ccc2O[C@H]1CN(C)Cc1ccc(C(=O)Nc2ccccc2N)cc1,activation (reporter increase),at 16.7 µM unless noted,71.5%
C[C@H](CO)N1C[C@H](C)[C@@H](CN(C)S(=O)(=O)c2ccc(F)cc2)Oc2ccc(NC(=O)CCC(F)(F)F)cc2C1=O,activation (reporter increase),at 12.5 µM,1.48%
same,activation (reporter increase),at 16.7 µM,-2.79%
C[C@H]1CN([C@@H](C)CO)C(=O)Cc2cc(NS(=O)(=O)c3ccccc3)ccc2O[C@@H]1CN(C)Cc1ccc(C(=O)Nc2ccccc2N)cc1,activation (reporter increase),at 16.7 µM unless noted,-6.43%
COCC(=O)Nc1ccc2c(c1)C(=O)N(C)[C@H]1CC[C@H](CC(=O)Nc3ccccc3)O[C@H]1CO2,activation (reporter increase),at 16.7 µM unless noted,1.21%
NCC[C@@H]1CC[C@@H](NC(=O)C2CCCC2)[C@H](CO)O1,activation (reporter increase),at 16.7 µM unless noted,-3.47%
CC(C)C#Cc1ccc([C@@H]2[C@@H](CO)N3CCCCN(C(=O)c4ccc5c(c4)OCO5)C[C@H]23)cc1,activation (reporter increase),at 16.7 µM unless noted,-24%
Cc1c(-c2ccccc2)cn2c1-c1ccc(C)n1CC2,activation (reporter increase),at 16.7 µM unless noted,248% [at 12.5 µM] (active)
C[C@H]1CCCCO[C@H](CN(C)S(=O)(=O)c2cn(C)cn2)[C@@H](C)CN([C@@H](C)CO)C(=O)c2cc(NC(=O)C3CCCCC3)ccc2O1,activation (reporter increase),at 16.7 µM unless noted,1.57%
CCCNC(=O)N(C)C[C@@H]1Oc2ncc(C#CC(C)C)cc2C(=O)N([C@H](C)CO)C[C@H]1C,activation (reporter increase),at 16.7 µM unless noted,-5.52%
CN1c2ccc(-c3ccccc3)cc2[C@H]2[C@H](CCN2C(=O)c2ccc3c(c2)OCO3)[C@H]1CO,activation (reporter increase),at 16.7 µM unless noted,72.9%
O=C(COc1ccc(Cl)cc1)Nc1ccc2c(c1)OCO2,activation (reporter increase),at 16.7 µM unless noted,-4.55% [at 12.5 µM]
CC(C)CNS(=O)(=O)c1ccc(OCC(=O)Nc2ccc3c(c2)OCO3)c(Cl)c1,activation (reporter increase),at 16.7 µM unless noted,303% [at 12.5 µM] (active)
CC(C)CNS(=O)(=O)c1ccc(C(=O)Nc2ccc3c(c2)OCO3)cc1,activation (reporter increase),at 16.7 µM unless noted,39.9% [at 12.5 µM]
C[C@H](CO)N1C[C@H](C)[C@H](CN(C)S(C)(=O)=O)Oc2ncc(C3=CCCCC3)cc2C1=O,activation (reporter increase),at 16.7 µM unless noted,2.67%
O=C(c1ccccc1F)N1C[C@H]2[C@@H](c3ccccc31)[C@@H](CO)N2C(=O)c1ccc(F)cc1,activation (reporter increase),at 16.7 µM unless noted,471% (active)
O=S(=O)(Nc1ccc(Oc2ncccn2)c(Cl)c1)c1ccc(F)cc1,activation (reporter increase),at 16.7 µM unless noted,8.55% [at 12.5 µM]
CN1C[C@H]2[C@@H](c3ccccc31)[C@@H](CO)N2Cc1ccccc1,activation (reporter increase),at 16.7 µM unless noted,2.82%
CC(C)c1cc(C(=O)O)on1,activation (reporter increase),at 16.7 µM unless noted,8.11% [at 12.5 µM]
CC(C)NC(=O)Nc1ccc2c(c1)C(=O)N([C@H](C)CO)C[C@@H](C)[C@H](CN(C)S(C)(=O)=O)O2,activation (reporter increase),at 16.7 µM unless noted,3.33%
CC(C)NC(=O)N(C)C[C@H]1Oc2ncc(C#CC3CCCCC3)cc2C(=O)N([C@H](C)CO)C[C@@H]1C,activation (reporter increase),at 16.7 µM unless noted,-2.95%
COc1ccc(OC)c(S(=O)(=O)Nc2c(C)nn(C)c2C)c1,activation (reporter increase),at 16.7 µM unless noted,21.9% [at 12.5 µM]
CC(C)c1cc(C(=O)O)n[nH]1,activation (reporter increase),at 16.7 µM unless noted,143% [at 12.5 µM] (active)
CCC(=O)N(C)C[C@H]1Oc2cc(-c3ccc(C)cc3)ccc2S(=O)(=O)N([C@@H](C)CO)C[C@H]1C,activation (reporter increase),at 16.7 µM unless noted,-15.3%
C[C@@H]1CCCCO[C@H](CN(C)C(=O)c2ccccc2)[C@H](C)CN([C@H](C)CO)C(=O)c2cc(N(C)C)ccc2O1,activation (reporter increase),at 16.7 µM unless noted,-6.07%
CO[C@H]1CN(C)C(=O)c2cc(NS(=O)(=O)c3ccccc3)ccc2OC[C@H](C)N(C)C[C@@H]1C,activation (reporter increase),at 16.7 µM unless noted,0.654%
COc1ccc(OC)c(S(=O)(=O)Nc2cccc(-c3ccc4nncn4n3)c2)c1,activation (reporter increase),at 16.7 µM unless noted,333% [at 12.5 µM] (active)
COCCn1c(SCC(=O)Nc2ccc3c(c2)CCC3)nc2ccccc2c1=O,activation (reporter increase),at 16.7 µM unless noted,1.43% [at 12.5 µM]
COc1ccc(NC(=O)N(C)C[C@@H]2Oc3ccc(NC(=O)Cc4cn(C)c5ccccc45)cc3CC(=O)N([C@@H](C)CO)C[C@H]2C)cc1,activation (reporter increase),at 16.7 µM unless noted,-1.9%
COCCn1c(SCC(=O)c2[nH]c(C)c(C(C)=O)c2C)nc2ccccc2c1=O,activation (reporter increase),at 16.7 µM unless noted,272% [at 12.5 µM] (active)
Cc1ccc(S(=O)(=O)Nc2ccc3ncccc3c2)cc1,activation (reporter increase),at 16.7 µM unless noted,146% [at 12.5 µM] (active)
CNC(=O)C[C@@H]1CC[C@H]2[C@H](COc3ccc(NC(=O)c4cccc(OC)c4)cc3C(=O)N2C)O1,activation (reporter increase),at 16.7 µM unless noted,-50%
COCCn1c(C)cc(C(=O)CSc2nc3ccccc3c(=O)n2C(C)COC)c1C (stereo not drawn),activation (reporter increase),at 16.7 µM unless noted,-1.04% [at 12.5 µM]
CC(=O)N1[C@H](CO)[C@H]2c3ccccc3N(C(=O)c3ccc(F)cc3)C[C@H]21,activation (reporter increase),at 16.7 µM unless noted,-19.2%
CO[C@H]1CN(C)C(=O)c2ccc(NC(=O)Cc3ccccc3)cc2OC[C@@H](C)N(C(C)=O)C[C@H]1C,activation (reporter increase),at 16.7 µM unless noted,-19.6%
CCC(=O)N1[C@@H](CO)[C@@H]2c3ccccc3N(C(=O)c3ccccc3F)C[C@@H]21,activation (reporter increase),at 16.7 µM unless noted,-12.6%
C[C@@H]1CN([C@H](C)CO)C(=O)Cc2cc(NS(=O)(=O)c3ccc(F)cc3)ccc2O[C@H]1CN(C)C,activation (reporter increase),at 16.7 µM unless noted,4.8%
O=C(C[C@@H]1C[C@@H]2c3cc(NC(=O)c4ccc5c(c4)OCO5)ccc3O[C@@H]2[C@@H](CO)O1)NCC1CC1,activation (reporter increase),at 16.7 µM unless noted,-4.14%
CCOc1ccc(C(=O)Nc2cccc(-c3ccc4nncn4n3)c2)cc1,activation (reporter increase),at 16.7 µM unless noted,-5.49% [at 12.5 µM]
Cc1ccc(NS(=O)(=O)c2ccc(C(C)(C)C)cc2)cn1,activation (reporter increase),at 16.7 µM unless noted,23.7% [at 12.5 µM]
